This note sets out measurements from PubChem BioAssay AID2101 (National Center for Advancing Translational Sciences (NCATS), 2009).

Values joined by “and” are separate entries in the source; they are usually repeats but may differ in a detail not shown here. Identical values can stand only once. Among all 330,000 compounds or so, about 300 (0.091%) were called active. About 4% were inconclusive and are not listed. The call rests on the fitted dose curve; in most records, active means well fitted inhibition curve with a large enough effect; inconclusive means small, poorly fitted or top-dose-only effect, or effect the other way, or another doubt; inactive means no such curve, though single readings can be large or run the other way. Shown is part of a subset that was picked to be rich in actives. The source holds several records for some structures; these can differ, active in one and inactive in another.
Potency means the concentration at half of the fitted maximal effect.

This test addresses Lysosomal acid glucosylceramidase (Homo sapiens) (UniProt P04062). Kind of test: qHTS Assay for Inhibitors and Activators of N370S glucocerebrosidase as a Potential Chaperone Treatment of Gaucher Disease.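 On activity change, negative = inhibition: 0% = full enzyme activity and -100% = no enzyme basal.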 The note with it: N370S GC spleen homogenate, 4MU-glucoside fluorescence; series mostly up to 59.4 µM; activity change, negative = inhibition: at the top concentration. The source says: NIH Chemical Genomics Center [NCGC]
NIH Molecular Libraries Probe Production Centers Network [MLPCN]
Assay Submitter (PI): Wei Zheng
Glucocerebrosidase (GC) catalyzes the hydrolysis of beta-glucocerebroside to glucose and ceramide in lysosomes. Mutations in the glucocerebrosidase gene result in Gaucher disease, an autosomal recessive lysosomal storage disorder. Many of the mutations encountered in patients with Gaucher disease are missense alterations that may cause misfolding, decreased stability and/or mistrafficking of this lysosomal protein. […] These inhibitors include iminosugar analogs and three non-iminosugar inhibitors identified from a previous HTS of 62,000 compounds with the wild type recombinant enzyme. However, the enhancement of enzyme activity by the chaperone action of an enzyme inhibitor must be balanced against the direct inhibition of the enzyme. An enzyme activator could also function as a chaperone by binding to the enzyme and helping to correct its misfolding and mistrafficking. While activators for GC have not yet been identified, they may have better therapeutic potential than inhibitors. Therefore the discovery and development of chemical activators may provide a new strategy for the chaperone therapy.
We have optimized a new assay using N370S mutant GC derived from the spleen of a Gaucher patient. […] In addition, the MLPCN compound library has expanded, which increases the chance of finding new and better probes.
NCGC Assay Protocol Summary:
This is a fluorogenic enzyme assay with 4-methylumbelliferyl-beta-D-glucopyranoside as the substrate and N370S glucocerebrosidase from human spleen homogenate as the enzyme preparation. Upon the hydrolysis of this fluorogenic substrate, the resulting product, […] which can be detected by a standard fluorescence plate reader. Data were normalized to the controls for basal activity (without enzyme) and 100% activity (with enzyme). The AC50 values were determined from concentration-response data modeled with the standard Hill equation.
Assay buffer: 50 mM citric acid (titrated with potassium phosphate to pH 5.0), 100 mM potassium chloride, 10 mM sodium chloride, 1 mM magnesium chloride, 0.01% Tween-20.
1536-well assay protocol:
(1) Add 2 ul/well of spleen homogenate (27 ug final)
(2) Add 23 nL compounds in DMSO solution. The final titration was 0.5 nM to 58 uM.
(3) Add 2 ul of substrate (1 mM final)
(4) Incubate at 37C for 40 min.
(5) Add 2 ul stop solution (1M NaOH and 1M Glycine mixture, pH 10)
(6) Detect the assay plate in a ViewLux plate reader (PerkinElmer) with Ex=365 nm and Em=440nm.
Keywords: Glucocerebrosidase, beta-glucosidase, Gaucher Disease, pharmacological chaperone, chaperone therapy, high throughput screening, glucocerebrosidase inhibitor, MLSMR, MLSCN, NIH Roadmap, qHTS and NCGC
For the compound `CNCC[C@H](Oc1ccc(C(F)(F)F)cc1)c1ccccc1`, the Potency result is “inactive and 8.91 µM (active)”. For the compound `CC(Cl)Cl`, the “activity change, negative = inhibition” value was -0.151% (inactive). As to `CC(CCC(=O)O)C1CCC2C3C(O)C[C@@H]4CC(O)CC[C@@]4(C)C3CC[C@@]12C` (stereo not given in full), the “activity change, negative = inhibition” value is -11% (inactive). As for `CC(=O)[O][Sn]([c]1ccccc1)([c]1ccccc1)[c]1ccccc1`, the “activity change, negative = inhibition” value is -2.97% (inactive).

Take `CC(C)CC(C)Nc1ccc(Nc2ccccc2)cc1` (stereo not given): the “activity change, negative = inhibition” value is -14.2% (inactive).
